From PubChem BioAssay (NCI) come the findings set out here.

Compounds without any hit were thinned out: in the full panel of roughly 83,000, 20% have a hit.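 Values shown are percent growth following 48 h exposure of cells in 96-well plates to a single concentration of compound; below 10 was considered active.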 The source made the active and inactive calls.

The first experiment relates to UO-31 renal. Nature of the experiment: NCI-60 one-dose screen, 48 h (100 = growth as untreated, 0 = no growth, -100 = all killed). Conditions: 10 µM unless noted.
With `CC(=O)Nc1nc(C(=O)N2N=C(C)/C(=C/c3cccs3)C2=O)cs1`, the growth is 84% (inactive).
As for `CN1C(=O)[C@H]2c3c1cccc3[C@@]13NC(=O)O[C@H]1[C@H](CCC3(C)C)C2(C)C`, the growth was 84.6% (inactive).
As for `CC(=O)C1CCC(C)=CC1=O` (stereo not drawn), the growth is 80.3% (inactive).
Take `COc1cccc(-n2cc(-c3nc(Cl)c4ccccc4n3)nn2)c1`: the growth is 78.3% (inactive).
Same read-out and setting: for `Nc1c(C(=O)Nc2cccc(Cl)c2Cl)sc2nc3c(cc12)C(=O)CCC3` the value was 78.8% (inactive); for `COc1cc(/C=C2\CCCC3=C2NC(C)=NC3c2cc(OC)c(OC)c(OC)c2)cc(OC)c1OC` (stereo not drawn), 51.1% (inactive).
On to `O=c1[nH]c(-c2cn(-c3ccc(Cl)cc3)nn2)nc2ccccc12`, for which the growth was 46.1% (inactive).
The same measure, in the same setting: for `CC/C(=C(\c1ccc(O)cc1)c1ccc(OCCN(C)CCN(C)C(=O)CCC(=O)c2c(C)[nH]c(/C=C3\N=C(c4ccc[nH]4)C=C3OC)c2C)cc1)c1ccccc1` the value was 46.9% (inactive); for `Cc1cc(Nc2nc(-c3ccncc3)nc3ccccc23)n[nH]1`, 33.4% (inactive); for `COc1cc(C2C=C(C)N=C3SC=CN32)cc(OC)c1OC` (stereo not drawn), 90% (inactive).
Same read-out and setting: for `COC1=CC(c2ccc[nH]2)=N/C1=C\c1[nH]c(C)c(C(=O)CCC(=O)Oc2ccc3c(c2)CCC2C3CC[C@]3(C)[C@@H](O)CC[C@@H]23)c1C` (stereo partly drawn) the value was -61.9% (active).
The same measure, in the same setting: the same measure for `Cc1ccc(Cn2c(-c3nonc3N)nc3ccccc32)cc1`: 66.2% (inactive); for `O=C(Nc1ccccc1)OCC1OCOC(COC(=O)Nc2ccccc2)C1OC(=O)Nc1ccccc1` (stereo not drawn): 85.6% (inactive).
As for `CC1=CNNc2c3ncnc-3ncn21`, the growth was 90.6% (inactive).
On the same count and under the same terms, for `CCN(CC)c1cc(/C=C/c2ccc(OC)c(OC)c2)nc2cc(F)c(F)cc12` the value was 75.3% (inactive); for `CCCCCCCCCCCCOB(OCCCCCCCCCCCC)OCCCCCCCCCCCC`, 91.8% (inactive); for `c1ccn2nnnc2c1`, 94.5% (inactive).
`Nc1c(C(=O)Nc2c(Cl)cccc2Cl)sc2nc3c(cc12)CCCCC3`: the growth was 63.9% (inactive).
On the same count and under the same terms, for `COc1ccc(-n2c(C)cc(-c3ccccc3)c2C)cc1` the value was 52.3% (inactive); for `COc1cc2c(cc1OC)C1(C)N(CC2)C(=O)OC1(C)C` (stereo not drawn), 91.3% (inactive).
The same measure, in the same setting: the same measure for `COc1ccc(/C=C/c2nc(N3CCOCC3)c3nc(Cl)c(Cl)cc3n2)cc1OC`: 108% (inactive); for `Cc1cccc(NC(=O)c2sc3nc4c(cc3c2N)CCCC4)c1`: 54.2% (inactive); for `O=C(/C=C/c1ccccc1)n1c(-c2ccc(Cl)cc2)nc2ccccc21`: -39% (active).
Still for that read-out and setting: the same measure for `COc1cc(Cn2c(-c3nonc3N)nc3ccccc32)ccc1C`: 48.3% (inactive).
`Clc1ccc(-c2nc(-c3ccco3)cn3ccnc23)cc1`: the growth is 7.06% (active).
The same measure, in the same setting: for `Oc1ccc(N=Cc2ccccc2)cc1` the value was 77.5% (inactive); for `CCCCCc1c(C)[nH]c(/C=c2\[nH]/c(=C3/C=c4ccccc4=N3)cc2OC)c1C`, -89.7% (active).
Still for that read-out and setting: the same measure for `COc1cc2nc(Cl)nc(NCCO)c2cc1OC`: 94.8% (inactive); for `CCC1CCc2nc3sc(C(=O)Nc4ccccc4C)c(N)c3cc2C1` (stereo not drawn): 37.6% (inactive); for `Cc1cc(Nc2nc(C(=O)Nc3ccccc3)nc3ccccc23)n[nH]1`: 37.3% (inactive).
Same read-out and setting: the same measure for `c1ccc2nc(-c3ccc4ccccc4n3)ccc2c1`: 78.4% (inactive); for `Clc1nc2ccccc2nc1CI`: 69.2% (inactive); for `Cc1cccc(NC(=O)c2sc3nc4c(cc3c2N)CCC4)c1C`: 43.4% (inactive).
In the case of `Clc1cccc(Cl)c1Cn1c(-c2cncs2)nc2ccccc21`, the growth is 68.3% (inactive).
Take `Clc1ccc(/C=C/c2nc(N3CCOCC3)c3nc(Cl)c(Cl)cc3n2)cc1`: the growth was 76.7% (inactive).
The same measure, in the same setting: for `Cc1cc(Nc2nc(-c3ccc(F)cc3)nc3ccccc23)n[nH]1` the value was 32% (inactive); for `COC(=O)[C@H]1[C@H](OC)[C@@H](OC(=O)/C=C/c2ccncc2)CC2CN3CCc4c([nH]c5cc(OC)ccc45)[C@@H]3C[C@@H]21` (stereo partly drawn), 56.9% (inactive); for `CN(C)c1ncc(-c2ccc(C(F)(F)F)cc2)c(NC2CCCCCC2)n1`, 31% (inactive).
The same measure, in the same setting: for `CC(=O)Nc1ccc(S(=O)(=O)N2C(=O)CCC2C(=O)Nc2ccccc2)cc1` (stereo not drawn) the value was 14.1% (inactive).

Another experiment has as its system TK-10 renal. The description is as above. The conditions noted are these: 10 µM unless noted.
In the case of `CC(=O)Nc1nc(C(=O)N2N=C(C)/C(=C/c3cccs3)C2=O)cs1`, the growth is 107% (inactive).
Still for that read-out and setting: the same measure for `CN1C(=O)[C@H]2c3c1cccc3[C@@]13NC(=O)O[C@H]1[C@H](CCC3(C)C)C2(C)C`: 87.2% (inactive); for `CC(=O)C1CCC(C)=CC1=O` (stereo not drawn): 97.7% (inactive).
The same measure, in the same setting: for `COc1cccc(-n2cc(-c3nc(Cl)c4ccccc4n3)nn2)c1` the value was 105% (inactive); for `Nc1c(C(=O)Nc2cccc(Cl)c2Cl)sc2nc3c(cc12)C(=O)CCC3`, 81.9% (inactive).
Consider `COc1cc(/C=C2\CCCC3=C2NC(C)=NC3c2cc(OC)c(OC)c(OC)c2)cc(OC)c1OC` (stereo not drawn), for which the growth was 44.5% (inactive).
As to `O=c1[nH]c(-c2cn(-c3ccc(Cl)cc3)nn2)nc2ccccc12`, the growth is 80.6% (inactive).
In the case of `CC/C(=C(\c1ccc(O)cc1)c1ccc(OCCN(C)CCN(C)C(=O)CCC(=O)c2c(C)[nH]c(/C=C3\N=C(c4ccc[nH]4)C=C3OC)c2C)cc1)c1ccccc1`, the growth is 117% (inactive).
The same measure, in the same setting: for `Cc1cc(Nc2nc(-c3ccncc3)nc3ccccc23)n[nH]1` the value was 62% (inactive); for `COc1cc(C2C=C(C)N=C3SC=CN32)cc(OC)c1OC` (stereo not drawn), 107% (inactive).
Still for that read-out and setting: for `COC1=CC(c2ccc[nH]2)=N/C1=C\c1[nH]c(C)c(C(=O)CCC(=O)Oc2ccc3c(c2)CCC2C3CC[C@]3(C)[C@@H](O)CC[C@@H]23)c1C` (stereo partly drawn) the value was 34.4% (inactive); for `Cc1ccc(Cn2c(-c3nonc3N)nc3ccccc32)cc1`, 90.4% (inactive).
The same measure, in the same setting: for `O=C(Nc1ccccc1)OCC1OCOC(COC(=O)Nc2ccccc2)C1OC(=O)Nc1ccccc1` (stereo not drawn) the value was 83.3% (inactive); for `CC1=CNNc2c3ncnc-3ncn21`, 105% (inactive).
As for `CCN(CC)c1cc(/C=C/c2ccc(OC)c(OC)c2)nc2cc(F)c(F)cc12`, the growth was -28.6% (active).
Same read-out and setting: for `CCCCCCCCCCCCOB(OCCCCCCCCCCCC)OCCCCCCCCCCCC` the value was 101% (inactive).
Still for that read-out and setting: the same measure for `c1ccn2nnnc2c1`: 96.4% (inactive).
Consider `Nc1c(C(=O)Nc2c(Cl)cccc2Cl)sc2nc3c(cc12)CCCCC3`, for which the growth is 69% (inactive).
Take `COc1ccc(-n2c(C)cc(-c3ccccc3)c2C)cc1`: the growth is 57.3% (inactive).
Still for that read-out and setting: for `COc1cc2c(cc1OC)C1(C)N(CC2)C(=O)OC1(C)C` (stereo not drawn) the value was 102% (inactive); for `COc1ccc(/C=C/c2nc(N3CCOCC3)c3nc(Cl)c(Cl)cc3n2)cc1OC`, 104% (inactive); for `Cc1cccc(NC(=O)c2sc3nc4c(cc3c2N)CCCC4)c1`, 70.7% (inactive).
Still for that read-out and setting: for `O=C(/C=C/c1ccccc1)n1c(-c2ccc(Cl)cc2)nc2ccccc21` the value was 18.6% (inactive).
On the same count and under the same terms, the same measure for `COc1cc(Cn2c(-c3nonc3N)nc3ccccc32)ccc1C`: 54% (inactive).
Turning to `Clc1ccc(-c2nc(-c3ccco3)cn3ccnc23)cc1`, the growth was 11.9% (inactive).
Same read-out and setting: the same measure for `Oc1ccc(N=Cc2ccccc2)cc1`: 108% (inactive); for `CCCCCc1c(C)[nH]c(/C=c2\[nH]/c(=C3/C=c4ccccc4=N3)cc2OC)c1C`: -47% (active); for `COc1cc2nc(Cl)nc(NCCO)c2cc1OC`: 103% (inactive).
For the compound `CCC1CCc2nc3sc(C(=O)Nc4ccccc4C)c(N)c3cc2C1` (stereo not drawn), the growth was 59.6% (inactive).
The same measure, in the same setting: for `Cc1cc(Nc2nc(C(=O)Nc3ccccc3)nc3ccccc23)n[nH]1` the value was 58.8% (inactive); for `c1ccc2nc(-c3ccc4ccccc4n3)ccc2c1`, 116% (inactive).
Still for that read-out and setting: for `Clc1nc2ccccc2nc1CI` the value was 166% (inactive); for `Cc1cccc(NC(=O)c2sc3nc4c(cc3c2N)CCC4)c1C`, 35% (inactive); for `Clc1cccc(Cl)c1Cn1c(-c2cncs2)nc2ccccc21`, 85.1% (inactive).
Still for that read-out and setting: the same measure for `Clc1ccc(/C=C/c2nc(N3CCOCC3)c3nc(Cl)c(Cl)cc3n2)cc1`: 107% (inactive); for `Cc1cc(Nc2nc(-c3ccc(F)cc3)nc3ccccc23)n[nH]1`: 32.6% (inactive).
Consider `COC(=O)[C@H]1[C@H](OC)[C@@H](OC(=O)/C=C/c2ccncc2)CC2CN3CCc4c([nH]c5cc(OC)ccc45)[C@@H]3C[C@@H]21` (stereo partly drawn), for which the growth was 91.6% (inactive).
On the same count and under the same terms, the same measure for `CN(C)c1ncc(-c2ccc(C(F)(F)F)cc2)c(NC2CCCCCC2)n1`: 65.2% (inactive).
Same read-out and setting: the same measure for `CC(=O)Nc1ccc(S(=O)(=O)N2C(=O)CCC2C(=O)Nc2ccccc2)cc1` (stereo not drawn): 27.5% (inactive).
